A selection: hits, their analogues and other compounds. The true share with any hit is near 4.6%.
ABHD5-PLIN5 inh: inhibitors of human ABHD5-perilipin-5 interaction; Q00G26+Q8WTS1; Split G. princeps luciferase complementation, luminescence, 4 h; inhibition, % at 4 µM; 360,000 tested, 0.78% active;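 active = inhibition above the mean inhibition across every tested compound plus 3 SD, cut at about 22% in these data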;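 also: 0% = DMSO only wells and the 100% control is not disclosed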
Target sequence (Q00G26 whole entry, looked up): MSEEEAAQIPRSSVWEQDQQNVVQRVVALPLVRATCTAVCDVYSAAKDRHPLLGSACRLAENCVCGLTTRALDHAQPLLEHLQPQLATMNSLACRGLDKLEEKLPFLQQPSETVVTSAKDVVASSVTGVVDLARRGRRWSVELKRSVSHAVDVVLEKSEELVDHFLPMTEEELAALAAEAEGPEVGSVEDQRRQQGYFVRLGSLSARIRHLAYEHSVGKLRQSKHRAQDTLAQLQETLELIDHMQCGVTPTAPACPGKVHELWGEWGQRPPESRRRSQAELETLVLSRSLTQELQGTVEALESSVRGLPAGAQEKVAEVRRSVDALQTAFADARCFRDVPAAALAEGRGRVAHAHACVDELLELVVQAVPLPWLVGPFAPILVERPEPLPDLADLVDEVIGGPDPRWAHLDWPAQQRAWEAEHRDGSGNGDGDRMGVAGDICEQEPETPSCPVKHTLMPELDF
Target sequence (Q8WTS1 whole entry, looked up): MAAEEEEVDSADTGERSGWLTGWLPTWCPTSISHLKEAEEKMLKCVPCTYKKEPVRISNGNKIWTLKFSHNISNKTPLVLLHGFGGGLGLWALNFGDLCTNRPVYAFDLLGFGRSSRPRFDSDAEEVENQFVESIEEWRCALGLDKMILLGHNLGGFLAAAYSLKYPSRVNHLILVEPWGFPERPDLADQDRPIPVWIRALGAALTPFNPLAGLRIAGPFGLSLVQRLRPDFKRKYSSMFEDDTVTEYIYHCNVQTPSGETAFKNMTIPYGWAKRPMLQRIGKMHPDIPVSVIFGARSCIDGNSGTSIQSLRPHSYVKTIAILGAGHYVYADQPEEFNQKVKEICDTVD
HIF-2a inh: inhibitors of HIF-2a | 786-0 RCC cells HIF-2a reporter, luciferase luminescence, overnight | inhibition, % at 18.8 µM | 360,000 tested, 0.72% active;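 active = inhibition of the luminescence signal of 40% or more relative to plate controls, in a single-dose primary screen at 18.75 µM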
Peg3 promoter: inhibitors of Peg3 promoter; HeLa PEG-Prom luciferase reporter, luminescence, overnight; inhibition, % at 20 µM; 360,000 tested, 1.7% active;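 active = inhibition of at least 50% at 20 µM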
Mdm2-MdmX inh: human Mdm2/MdmX binding inhibition; 330,000 tested, 3% active; SaOS-2 split-luciferase Mdm2/MdmX complementation, luminescence; inhibition, % at 8 µM; O15151+Q00987;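 active = inhibition of at least 50% at 8 µM in the primary screen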
CF NFkB inh: inhibitors of cystic fibrosis induced NF-kB | KKLEB NF-kB-GFP reporter, PAF-induced, GFP fluorescence overnight | inhibition, % at 5 µM | 360,000 tested, 0.86% active;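 active = at least 50% inhibition at 5 µM, scaled per plate between neutral and stimulator controls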;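 also: PAF is a Pseudomonas aeruginosa culture filtrate used as stimulus; plate controls were PAF-stimulated DMSO wells for no effect and unstimulated DMSO wells for full effect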
KKLEB cytotox: reduces viability of KKLEB cystic fibrosis airway cells | 360,000 tested, 0.36% active | KKLEB CF airway cells viability, ATPlite luminescence, overnight; active compounds read low; cells stimulated with P. aeruginosa culture filtrate | activity change (cytotoxicity), % at 5 µM;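 active = corrected activity change at or below -50% at 5 µM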
Active calls of the source: *; . = no result given.

SMILES	ABHD5-PLIN5 inh	HIF-2a inh	Peg3 promoter	Mdm2-MdmX inh	CF NFkB inh	KKLEB cytotox
NC(c1ccccc1)c1csc(NC(=O)Nc2ccccc2Oc2ccccc2)n1 (stereo not drawn)	1	-16	82*	.	23	-25
CSc1ccc(C2NN=C(c3ccccc3)S2)cc1 (stereo not drawn)	-6	-85	-88	-51	-11	-61*
N/C(=N\OC(=O)c1cccc(C(F)(F)F)c1)c1cnccn1	9	-200	-170	13	-17	2
COc1ccc(Br)cc1/C=C/C(=O)Nc1ccc2ccccc2c1	-3	-90	-62	16	-31	18
CN(C)c1ncnc2c1ncn2[C@H]1CN(Cc2ccco2)C[C@@H](CO)O1	1	6	2	.	3	2
CCn1cc(C(=O)Nc2ncccc2O)c(=O)c2cc(F)c(N3CCN(C(=O)c4ccco4)CC3)cc21	2	7	53*	43	8	-3
C=CC[n+]1c(-c2ccc(Cl)cc2Cl)csc1Nc1ccc(NC(C)=O)cc1	-3	95*	40	47	-9	9
CCOC(=O)c1c(C)n(C)c2ccc(OC)c(NC(=O)CCN3CCC(Cc4ccccc4)CC3)c12	4	7	-3	24	8	14
O=[N+]([O-])c1ccc(COc2cccc(CN3CCOCC3)c2)cc1	-5	-66	-30	.	-42	7
O=C(O)c1cc(N2N=C(C(F)(F)F)/C(=C/C=C/c3ccco3)C2=O)ccc1Cl	22*	15	14	.	-7	5
COc1ccc([C@H]2C[C@@H](O)[C@H](n3cc(COC(=O)c4ccccc4)nn3)CN2CC2CCCCC2)cc1	-13	-15	52*	.	-27	8
CC(C)(C)c1ccc(OCC(=O)NNC(=S)NC(=O)c2ccco2)c(Br)c1	-5	5	27	42	58*	-78*
COC(=O)c1cc([N+](=O)[O-])c(-n2cncn2)c([N+](=O)[O-])c1	6	30	94*	.	0	-2
CS(=O)(=O)N(CC(=O)N1CCCC1)c1ccccc1Br	3	16	2	-1	0	-2
O=C(NCC1CCCCC1)c1cccc(S(=O)(=O)N2CCCC2)c1	-2	0	12	0	-5	9
NC(Cc1ccc(Cl)cc1)c1csc(Nc2ccc(-c3ccccc3)nn2)n1 (stereo not drawn)	-8	0	99*	.	9	-13
Cc1cc(C)n(-c2nc(NCC(C)O)c3c4c(sc3n2)COC(C)(C)C4)n1 (stereo not drawn)	-3	-57	-22	8	-4	-6
Nc1c(-c2ccc(Cl)cc2)cnc2c(-c3ccccc3)cnn12	4	-257	-119	-46	2	-12
Cc1cccc(NC(=O)c2nc[nH]c2C(=O)NCc2ccccc2)c1	-9	2	11	23	-33	-22
O=Nc1c(O)[nH]c2ccc(Cl)c(Cl)c12	-8	21	57*	.	41	19
O=c1[nH]c(N/N=C\c2ccc3c(c2)OCO3)nc2ccccc12	-2	-231	-207	-69	14	-12
Cc1cc(-c2nn(-c3ccccc3F)cc2CN(C)CC(O)CO)c(C)s1 (stereo not drawn)	3	6	9	-1	9	1
O=C(CN1C(=O)NC(c2ccccc2)(c2ccccc2)C1=O)NCc1ccc(F)cc1	0	14	8	-1	-9	13
CCOc1ccc(NC(=O)Nc2ccc3c(c2)N(C)C(=O)CS3)cc1	0	-10	3	43	17	9
Cc1ccc(-c2nc(N=Nc3ccc(O)cc3)n[nH]2)cc1	5	-160	68*	20	6	29
SMILES	ABHD5-PLIN5 inh	HIF-2a inh	Peg3 promoter	Mdm2-MdmX inh	CF NFkB inh	KKLEB cytotox
O=C(NC1CCCC1)C(c1ccc(F)cc1)N(Cc1ccc(Cl)cc1)C(=O)CCl (stereo not drawn)	0	18	62*	11	11	10
O=C1/C(=C/c2ccccn2)COc2ccccc21	8	-14	-2	2	-37	16
CCOc1ccc(N/C=C/C(=O)c2ccccc2)c([N+](=O)[O-])c1	4	38	41	3	-40	-58*
OC(c1ccc(-c2ccccc2)cc1)c1ncc(-c2ccc(F)cc2)[nH]1 (stereo not drawn)	-4	12	23	.	-1	10
CN(C#N)c1nc(Cl)nc(Nc2cccc(Cl)c2)n1	4	14	99*	11	15	-2
COc1cc(-c2cc(NC=O)c3ncc(-c4cccc(C(F)(F)F)c4)n3c2)cc(OC)c1OC	-1	-17	52*	.	-9	-4
COCCn1c(-c2ccc(OC)cc2)cnc1SCC(=O)Nc1ccc(OC)cc1OC	2	11	64*	7	-5	6
COc1ccc(-c2csc(NC(C)=O)n2)cc1OC	3	-39	-15	2	-1	-12
C#CCNC(=O)C[C@@H]1C[C@@]2(C(=O)OC)CCCCC=C2N(Cc2ccc(Cl)cc2Cl)C1=O	-4	12	.	.	.	.
COCCCNC(=O)c1ccc2sc([C@@H]3O[C@H](CO)[C@H](O)[C@H](O)[C@H]3O)nc2c1	6	7	10	.	19	7
CCCCCCN1C[C@@H](n2cc(-c3ccc(F)cc3)nn2)[C@H](O)C[C@@H]1c1ccc(Cl)cc1	6	-84	69*	.	29	11
COc1ccc2sc(N(CCN(C)C)C(=O)/C=C/c3cccs3)nc2c1	18	-4	-12	46	27	-18
CCCn1c(C)cc(C(=O)COc2ccc(C)nc2[N+](=O)[O-])c1C	3	26	12	7	-4	0
O=C1c2cccc(NCCCNCCO)c2C(=O)c2cccc(NCCCNCCO)c21	11	48*	109*	.	-34	-4
Cc1ccc(S(=O)(=O)NCc2nnnn2-c2ccc(F)cc2)cc1	-1	6	-9	.	-35	19
O=C(CCl)N(c1ccccc1)c1ccccc1	7	20	47	.	56*	-15
CC(=O)OCC(=O)[C@@]1(O)CC[C@H]2[C@@H]3C[C@H](C)C4=CC(=O)C=C[C@]4(C)[C@H]3[C@@H](O)C[C@@]21C	4	30	-13	-5	77*	-11
COc1ccc(N=C2NC(=O)/C(=C/c3ccc(O)c(OC)c3)S2)cc1	9	12	37	45	57*	-7
Cc1nnc(NC(=O)c2ccc3c(c2)OCO3)s1	1	-184	-160	-48	0	5
Cc1nnc(NC(=O)CSc2ncnc3scc(-c4ccccc4)c23)s1	0	23	12	12	17	1

Compound activity deposited in PubChem by several laboratories.
